Growth inhibition data for ten compounds are collected here from PubChem BioAssay (NCI).

About 79,000 compounds went through this panel and 15% of them were active in at least one assay; those are over-represented in the sample as a whole. Unmarked numbers belong to inactive results. Calls of active or inactive are those of the source. Rule as the data show it: active = growth inhibition above about 70%; inactive = the rest.

Experiment [1] can be described thus: NCI Yeast Anticancer Drug Screen. Data for the rad50 strain (AID 155).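 Also: 0% = growth of vehicle-only cultures of the same strain.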 The settings on record: S. cerevisiae rad50 strain growth inhibition, stronger effect = higher value. The method in brief:
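Vehicle-treated cultures provide the reference for the growth inhibition reported for compound-exposed, repair-deficient yeast.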

Experiment [2] can be described thus: NCI Yeast Anticancer Drug Screen. Data for the mec2-1 strain (AID 157). Conditions: S. cerevisiae mec2-1 strain, stronger effect = higher value. An outline of the steps: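 Compounds were applied to mec2-1 yeast cells. Their growth was then compared with that of vehicle-treated cultures to give growth inhibition.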
A short description of experiment [3]: NCI Yeast Anticancer Drug Screen. Data for the sgs1 mgt1 strain (AID 161).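 Also: 0% = growth of cultures given vehicle only.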 Conditions: S. cerevisiae sgs1 mgt1 strain, stronger effect = higher value. An outline of the steps: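 Yeast cells carrying a defined DNA-repair defect were exposed to test compounds. Growth inhibition was measured relative to vehicle-treated controls.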
The nature of experiment [4]: NCI Yeast Anticancer Drug Screen. Data for the cln2 rad14 strain (AID 165).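 Also: 0% = growth equal to vehicle treated cultures.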 Conditions: S. cerevisiae cln2 rad14 strain, stronger effect = higher value. An outline of the steps:
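Strain: cln2 rad14 yeast, altered in cell cycle control and DNA damage repair. Read-out: growth inhibition vs vehicle.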

Experiment [5] can be described thus: NCI Yeast Anticancer Drug Screen. Data for the bub3 strain (AID 167). Conditions: S. cerevisiae bub3 mutant strain, stronger effect = higher value. An outline of the steps:
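Mutant yeast screening strain plus compound; vehicle-treated cultures serve as the 0% inhibition reference.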

A short description of experiment [6]: NCI Yeast Anticancer Drug Screen. Data for the mlh1 rad18 strain (AID 175). The settings on record: S. cerevisiae mlh1 rad18 strain growth inhibition, stronger effect = higher value. The method in brief:
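A repair-deficient yeast strain is exposed to test compound, and growth is scored relative to vehicle-treated controls.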

Setting [7] is: at 5.0 µM (retest, dose inferred, filed as 0.5).
[8] abbreviates: at 50.0 µM (retest, dose inferred, filed as 5.0).

For `CCCCCCc1c(Cl)nc(Cl)nc1Cl`, the growth inhibition in experiment [1] (setting [7]) was -1%; in experiment [1] (setting [8]), 56%; in experiment [1] (at 50.0 µM), 65.8%; in experiment [2] (setting [7]), 1%; in experiment [2] (setting [8]), 43%; in experiment [2] (at 50.0 µM), 26.2%. The growth inhibition was -6% in experiment [3] (setting [7]); 41% in experiment [3] (setting [8]); 63.5% in experiment [3] (at 50.0 µM); 0% in experiment [4] (setting [7]); 15% in experiment [4] (setting [8]); -46.6% in experiment [4] (at 50.0 µM). The growth inhibition in experiment [5] (setting [7]) is -1%; in experiment [5] (setting [8]), 33%; in experiment [5] (at 50.0 µM), 25.1%; in experiment [6] (setting [7]), -2%; in experiment [6] (setting [8]) it was 66%; in experiment [6] (at 50.0 µM) it was 87.2% (active).
For the compound `CCN(CC)CCOc1cccc2c1C(=O)c1c(O)cccc1C2=O`, the growth inhibition in experiment [1] (setting [7]) is 12%; in experiment [1] (setting [8]), 72% (active); in experiment [1] (at 50.0 µM), 59.4%; in experiment [2] (setting [7]), -21%; in experiment [2] (setting [8]), 70% (active); in experiment [2] (at 50.0 µM), 39.3%. Also, the growth inhibition in experiment [3] (setting [7]) is 4%; in experiment [3] (setting [8]), 54%; in experiment [3] (at 50.0 µM) it was 71.2% (active); in experiment [4] (setting [7]), 5%; in experiment [4] (setting [8]) it was 38%; in experiment [4] (at 50.0 µM) it was 74.3% (active). Besides, the growth inhibition in experiment [5] (setting [7]) was 8%; in experiment [5] (setting [8]), 47%; in experiment [5] (at 50.0 µM), 35.9%; in experiment [6] (setting [7]), -1%; in experiment [6] (setting [8]), 79% (active); in experiment [6] (at 50.0 µM), 62.4%.
`COC(=O)CCC(=O)c1ccc2c(c1)CC1(Cc3ccccc3C1)C2`: the growth inhibition in experiment [1] (setting [7]) is 20%; in experiment [1] (setting [8]) it was 29%; in experiment [1] (at 50.0 µM), 14.4%; in experiment [2] (setting [7]), 24%; in experiment [2] (setting [8]), 21%; in experiment [2] (at 50.0 µM), 3.85%. In addition, the growth inhibition in experiment [3] (setting [7]) is 24%; in experiment [3] (setting [8]), 46%; in experiment [3] (at 50.0 µM), 15.3%; in experiment [4] (setting [7]), 14%; in experiment [4] (setting [8]) it was 8%; in experiment [4] (at 50.0 µM), 17.6%. The growth inhibition in experiment [5] (setting [7]) was 25%; in experiment [5] (setting [8]), 44%; in experiment [5] (at 50.0 µM), 41.4%; in experiment [6] (setting [7]) it was 29%; in experiment [6] (setting [8]) it was 30%; in experiment [6] (at 50.0 µM), 12.1%.
On to `NNc1ccccc1[N+](=O)[O-]`, for which the growth inhibition in experiment [1] (setting [7]) was 8%; in experiment [1] (setting [8]), 80% (active); in experiment [1] (at 50.0 µM), 89% (active); in experiment [2] (setting [7]) it was 8%; in experiment [2] (setting [8]), 84% (active); in experiment [2] (at 50.0 µM) it was 89.2% (active). Besides, the growth inhibition was -2% in experiment [3] (setting [7]); 62% in experiment [3] (setting [8]); 84.6% (active) in experiment [3] (at 50.0 µM); 24% in experiment [4] (setting [7]); 82% (active) in experiment [4] (setting [8]); 77.2% (active) in experiment [4] (at 50.0 µM). The growth inhibition was 6% in experiment [5] (setting [7]); 98% (active) in experiment [5] (setting [8]); 88.5% (active) in experiment [5] (at 50.0 µM); -11% in experiment [6] (setting [7]); 96% (active) in experiment [6] (setting [8]); 83.3% (active) in experiment [6] (at 50.0 µM).
Take `C1=C(C2=CCCc3ccccc32)c2ccccc2CC1`: the growth inhibition in experiment [1] (setting [7]) is -1%; in experiment [1] (setting [8]), 36%; in experiment [1] (at 50.0 µM), 30.4%; in experiment [2] (setting [7]), -5%; in experiment [2] (setting [8]), 27%; in experiment [2] (at 50.0 µM), 34.5%. Also, the growth inhibition was -3% in experiment [3] (setting [7]); 50% in experiment [3] (setting [8]); 31.9% in experiment [3] (at 50.0 µM); -4% in experiment [4] (setting [7]); 59% in experiment [4] (setting [8]); -45.8% in experiment [4] (at 50.0 µM). The growth inhibition was -2% in experiment [5] (setting [7]); 34% in experiment [5] (setting [8]); 5.5% in experiment [5] (at 50.0 µM); -1% in experiment [6] (setting [7]); 43% in experiment [6] (setting [8]); 74.9% (active) in experiment [6] (at 50.0 µM).
For `Clc1ccccc1CN1COc2c(cc(Cl)c3cccnc23)C1`, the growth inhibition in experiment [1] (setting [7]) is 21%; in experiment [1] (setting [8]) it was 99% (active); in experiment [1] (at 50.0 µM), 98.6% (active); in experiment [2] (setting [7]), 6%; in experiment [2] (setting [8]), 99% (active); in experiment [2] (at 50.0 µM) it was 99.5% (active). Also, the growth inhibition in experiment [3] (setting [7]) was 87% (active); in experiment [3] (setting [8]) it was 100% (active); in experiment [3] (at 50.0 µM), 99.4% (active); in experiment [4] (setting [7]) it was 6%; in experiment [4] (setting [8]), 99% (active); in experiment [4] (at 50.0 µM), 98.8% (active). Moreover, the growth inhibition is 61% in experiment [5] (setting [7]); 99% (active) in experiment [5] (setting [8]); 99.3% (active) in experiment [5] (at 50.0 µM); 97% (active) in experiment [6] (setting [7]); 99% (active) in experiment [6] (setting [8]); 99% (active) in experiment [6] (at 50.0 µM).
`CC1=Cc2cc3[n-]c(cc4nc(cc5[n-]c(cc1n2)cc5C)C(C)=C4CCC(=O)O)c(CCC(=O)O)c3C.[Pd+2]`: the growth inhibition was 0% in experiment [1] (setting [7]); 72% (active) in experiment [1] (setting [8]); 15.1% in experiment [1] (at 50.0 µM); 2% in experiment [2] (setting [7]); 55% in experiment [2] (setting [8]); 26% in experiment [2] (at 50.0 µM). Also, the growth inhibition in experiment [3] (setting [7]) was 0%; in experiment [3] (setting [8]), 80% (active); in experiment [3] (at 50.0 µM), 12.2%; in experiment [4] (setting [7]), -11%; in experiment [4] (setting [8]), 61%; in experiment [4] (at 50.0 µM) it was 62.8%. The growth inhibition in experiment [5] (setting [7]) was -3%; in experiment [5] (setting [8]), 69%; in experiment [5] (at 50.0 µM) it was 7.7%; in experiment [6] (setting [7]), -1%; in experiment [6] (setting [8]), 73% (active); in experiment [6] (at 50.0 µM) it was 10.6%.
Turning to `CSC(C=P(c1ccccc1)(c1ccccc1)c1ccccc1)=Nc1ccccc1`, the growth inhibition was 58% in experiment [1] (setting [7]); 98% (active) in experiment [1] (setting [8]); 96.8% (active) in experiment [1] (at 50.0 µM); 22% in experiment [2] (setting [7]); 96% (active) in experiment [2] (setting [8]); 99% (active) in experiment [2] (at 50.0 µM). Further, the growth inhibition in experiment [3] (setting [7]) was 23%; in experiment [3] (setting [8]), 98% (active); in experiment [3] (at 50.0 µM), 95.5% (active); in experiment [4] (setting [7]), 3%; in experiment [4] (setting [8]) it was 97% (active); in experiment [4] (at 50.0 µM) it was 98.3% (active). Besides, the growth inhibition is 16% in experiment [5] (setting [7]); 97% (active) in experiment [5] (setting [8]); 98.2% (active) in experiment [5] (at 50.0 µM); 15% in experiment [6] (setting [7]); 97% (active) in experiment [6] (setting [8]); 95.7% (active) in experiment [6] (at 50.0 µM).
In the case of `CCC[CH2][Sn]([CH2]CCC)([O]N(C)C(=O)c1ccc(Br)cc1)[O]N(C)C(=O)c1ccc(Br)cc1`, the growth inhibition in experiment [1] (setting [7]) was 63%; in experiment [1] (setting [8]), 98% (active); in experiment [1] (at 50.0 µM), 89.5% (active); in experiment [2] (setting [7]), 87% (active); in experiment [2] (setting [8]) it was 99% (active); in experiment [2] (at 50.0 µM) it was 90.2% (active). Moreover, the growth inhibition in experiment [3] (setting [7]) is 33%; in experiment [3] (setting [8]) it was 95% (active); in experiment [3] (at 50.0 µM), 92.8% (active); in experiment [4] (setting [7]), 27%; in experiment [4] (setting [8]), 98% (active); in experiment [4] (at 50.0 µM), 90.7% (active). For the same compound, the growth inhibition in experiment [5] (setting [7]) is 37%; in experiment [5] (setting [8]) it was 97% (active); in experiment [5] (at 50.0 µM) it was 90.7% (active); in experiment [6] (setting [7]), 90% (active); in experiment [6] (setting [8]), 98% (active); in experiment [6] (at 50.0 µM), 90.5% (active).
`O=C(/C=C/c1cccnc1)c1cc(Cl)ccc1O`: the growth inhibition was 3% in experiment [1] (setting [7]); 61% in experiment [1] (setting [8]); 86.9% (active) in experiment [1] (at 50.0 µM); 3% in experiment [2] (setting [7]); 40% in experiment [2] (setting [8]); 23.9% in experiment [2] (at 50.0 µM). For the same compound, the growth inhibition in experiment [3] (setting [7]) was -3%; in experiment [3] (setting [8]) it was 22%; in experiment [3] (at 50.0 µM), 56.9%; in experiment [4] (setting [7]) it was 1%; in experiment [4] (setting [8]), 24%; in experiment [4] (at 50.0 µM), 26.6%. The growth inhibition was 1% in experiment [5] (setting [7]); 71% (active) in experiment [5] (setting [8]); 5.2% in experiment [5] (at 50.0 µM); 5% in experiment [6] (setting [7]); 48% in experiment [6] (setting [8]); 42.5% in experiment [6] (at 50.0 µM).
